Compound activity as filed in PubChem BioAssay.
Sampled rows, rich in hits. Any-hit rate of the full collection: about 4%.
TRHR agonist = activates the human TRH receptor; 360,000 tested, 0.18% active; P34981; AID 493084; activation, % at 2 µM; TRHR cells, calcium flux fluo-8, FDSS agonist mode; further: 0% is about no effect
Target sequence (P34981 whole entry, looked up): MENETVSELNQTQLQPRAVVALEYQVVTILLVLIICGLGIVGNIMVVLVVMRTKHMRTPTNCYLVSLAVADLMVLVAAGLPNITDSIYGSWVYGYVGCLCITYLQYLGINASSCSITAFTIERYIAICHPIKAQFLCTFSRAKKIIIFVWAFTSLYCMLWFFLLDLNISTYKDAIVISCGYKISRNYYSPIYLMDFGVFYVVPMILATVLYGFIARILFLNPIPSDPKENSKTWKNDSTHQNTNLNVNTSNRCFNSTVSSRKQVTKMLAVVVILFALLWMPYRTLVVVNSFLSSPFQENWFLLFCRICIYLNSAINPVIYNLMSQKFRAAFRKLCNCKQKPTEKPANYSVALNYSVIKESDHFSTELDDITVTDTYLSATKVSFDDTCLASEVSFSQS
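Read-out: compound-evoked intracellular calcium rise in TRHR cells, fluo-8 dye, kinetic FDSS fluorescence at 1 s/cycle following a 10-cycle baseline. Cells cultured overnight before dye loading (30 min–1.5 h, RT).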
Glioma ERSR ind = induces the endoplasmic reticulum stress response in human glioma cells; 420,000 tested, 0.02% active; Potency, µM, for the others: top-dose activation, usual class: activators; AID 602332; U87-MG GRP78 promoter luciferase reporter, 16 h; active means well fitted activation curve with a large enough effect; further: potency means the concentration at half of the fitted maximal effect; series mostly up to about 76 µM; % of control where 0% means no effect; nearly all actives have a fitted effect of over 35% in size
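Stably transfected U87-MG human glioma cells carrying a GRP78-based luminescent sensor were seeded at 1000 cells/well, pin-dosed with compounds and incubated 16 h. Luciferase reagent was then added, and end-point luminescence was read after 10 min at room temperature.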
D1 agonist = activates the human D1 dopamine receptor; 360,000 tested, 1% active; activation, % at 2 µM; P21728; HEK293 T-REx D1 cells, calcium flux, agonist mode; further: 0% is about no effect
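Agonism was scored from calcium flux recorded over 180 s (1 read/s) after pintool compound addition, following a 10-cycle baseline. Cells were inducible force-coupled HEK293 TREx D1, plated overnight at 30 C and loaded with no-wash calcium dye.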
TRHR PAM = allosteric enhancers of human TRH receptor; P34981; TRHR cells, fluo-8 calcium fluorescence, EC20 TRH enhancement; enhancement, % at 2 µM; 360,000 tested, 0.66% active; in the data active means enhancement above about 30%; further: 0% is about no effect
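TRHR-expressing cells loaded with fluo-8 calcium dye were read kinetically (ex 480/em 530) during compound addition, then stimulated with an EC20 of TRH (10 nM final). Enhancement of the Gq-mediated intracellular calcium response was scored.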
D1 antagonist = human D1 dopamine receptor antagonism; HEK293 TREx D1 cells, calcium flux, dopamine EC80; active compounds read low; activity change, negative = inhibition, % at 10 µM; 360,000 tested, 3.2% active; in the data active means activity change below about -30%; further: on the % scale 0 is the no-effect control and ±100 the full control effect
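Using tetracycline-induced force-coupled D1 Hek293 cells and a calcium dye, signals were followed for 180 s after compound, then for 180 s after EC80 dopamine, to detect inhibitors.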
D1 PAM = potentiators of human D1 dopamine receptor | 360,000 tested, 0.036% active | HEK293 TREx D1 cells, calcium flux, dopamine EC20 potentiation | AID 504651 | potentiation, % at 10 µM; in the data active means potentiation above about 30%; further: 0% is about no effect
* marks the source's active call; other numbers are inactive results; ! = repeats disagree. Unless noted, no stated cut-off is given here; in the data, active means activation above about 30%; inactive means the rest.

SMILES	TRHR agonist	Glioma ERSR ind	D1 agonist	TRHR PAM	D1 antagonist	D1 PAM
N#Cc1ccc(OC(=O)c2cc(-c3ccc(Cl)cc3)on2)cc1	0.0	-1.8%	2.7	-2.1	-38.0*	-0.3
CCC(O)C1CCN(Cc2cn(Cc3ccccc3)nc2-c2cc3ccccc3o2)CC1 (configuration not stated)	5.4	0.2%	63.8*	-5.1	-15.4	-4.4
COc1ccccc1NC(=O)CSc1nnc(CNC(=O)c2ccco2)n1C	0.4	-4.8%	3.6	-3.4	2.4	1.8
CCN(CC)CCOC(=O)c1ccc(NC(=O)CCCN2C(=O)/C(=C\c3cccs3)SC2=S)cc1	5.6	-8.5%	22.6	-4.6	-65.9*	-20.9
COc1ccccc1Oc1cn[nH]c1-c1ccc(O)cc1O	-0.1	-0.8%	2.3	28.2	-32.0*	-6.3
O=C(Nc1cccc(C(=O)N2CCCc3ccccc32)c1)c1ccccc1	-0.6	-1.0%	0.8	-4.6	-36.9*	-8.1
COC(=O)c1[nH]c2ccc(Cl)cc2c1NC(=O)c1ccccc1[N+](=O)[O-]	-0.3	-4.5%	1.3	-9.1	8.6	15.7
COc1cccc(CNCCCSc2nnnn2C)c1	-0.3	-3.4%	7.5	1.0	1.8	-0.5
COc1ccccc1CNC(=O)N1CCN(S(=O)(=O)c2ccc(Cl)cc2)CC1	0.2	-2.3%	1.9	-2.1	1.6	3.8
Cc1ccc(NC(=O)OC(C)CNC(=O)Oc2cccc(C)c2)cc1 (configuration not stated)	-0.6	-1.3%	3.2	6.2	-32.2*	-6.1
Cc1ccc(C)c(S(=O)(=O)c2cn(Cc3ccccc3)c3cc(N4CCCC4)c(F)cc3c2=O)c1	1.5	-3.4%	1.7	-0.9	-34.8*	-1.9
CC(C)(C)NC(=O)C(c1ccncc1)N(C(=O)c1csnn1)C1CC1 (configuration not stated)	-0.2	-5.8%	3.1	22.1	2.3	0.7
Cc1ccccc1C(=O)Nc1ccc(-c2nc3ccc(C(=O)c4ccccc4)cc3[nH]2)cc1	1.4	7.1%	4.2	-5.9	-42.3*	-5.2
CCOC(=O)N1CCC(N2CCN(S(=O)(=O)c3ccc(OC)cc3)CC2)CC1	0.6	-5.1%	13.2	-7.1	-35.8*	-4.0
CCN1CCN(c2ccc(S(=O)(=O)N3CCCCC3)cc2NC(=O)COc2ccc(Cl)cc2)CC1	-0.1	-3.5%	0.3	7.4	-43.0*	-5.3
CCC(CC)C(=O)Nc1ccc(-c2cn3cccnc3n2)cc1	0.6	-1.5%	0.0	-4.9	-31.5*!	-4.4
C=C(C)CN(CC)C(=O)COc1ccc(S(=O)(=O)Nc2ccc(OC)cc2)cc1	4.2	-2.7%	52.1*	-18.7	-28.1	-7.4
CC(C)c1ccc(-n2cnn(-c3ncccc3[N+](=O)[O-])c2=O)cc1	-1.6	-9.9%	3.7	2.2	-7.7	6.8
CN(C)c1ccc(NC(=O)CN2CCC(O)(c3ccccc3)CC2)cc1	-0.9	-1.6%	1.8	-26.0	-4.6	-4.7
Clc1ccc(SCCCCN2CCNCC2)cc1	-0.4	3.5%	119.8*	5.0	-44.6*	-4.2
CCOc1ccccc1N(CC(=O)Nc1ccc(OC)cc1OC)S(=O)(=O)c1ccccc1	-1.3	-1.3%	-1.9	12.6	1.0	7.0
COc1ccc(S(=O)(=O)NCc2cccnc2)cc1	0.4	-2.4%	1.7	4.4	10.6	-3.0
CCN(CC)S(=O)(=O)c1ccc(N=Nc2c(N)[nH]c(=O)[nH]c2=O)cc1	-1.0	2.3%	1.9	-4.7	-41.1*	1.6
CCOC(=O)c1c(C)[nH]c(C)c1S(=O)(=O)NCC(=O)N1CCN(c2ccccc2OC)CC1	-0.6	1.5%	3.7	6.8	-0.4	0.0
COc1ccc(CC(=O)OCC(=O)N2CCN(S(=O)(=O)c3ccc(C)cc3C)CC2)cc1	0.2	-3.3%	5.3	4.9	-89.9*	-6.2
COc1ccccc1N1CCN(C(=O)CCc2c[nH]c3ccccc23)CC1	-0.6	-4.3%	3.4	-0.5	-38.4*	0.2
CC(C)(C)c1ccc(NC(=O)CN2C(=O)NC(C)(C3CC3)C2=O)cc1 (configuration not stated)	0.1	2.2%	1.7	5.1	4.8	10.2
COc1cc(OC)c(CN2CCc3c([nH]c4ccccc34)C2)cc1Br	0.7	-5.4%	7.0	-2.0	-48.8*	-8.7
